Reference: PubChem BioAssay (NCI)
This is part of a sample that, as a whole, favours compounds with a hit. Of some 79,000 tested, about 15% had one in any assay. Cut-off read from the data, not from the text of the source: active = growth inhibition above about 70%; inactive = the rest.

How the values were obtained:
[1] = NCI Yeast Anticancer Drug Screen. Data for the rad50 strain (AID 155);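 note: 0% = growth of vehicle-only cultures of the same strain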; conditions: S. cerevisiae rad50 strain growth inhibition; at 50.0 µM; hits give high values
Summary of the method: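 Readout: growth inhibition relative to vehicle-treated cultures. Compound exposure was carried out in a genetically defined yeast strain deficient in DNA damage repair.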

[2] = NCI Yeast Anticancer Drug Screen. Data for the mec2-1 strain (AID 157); conditions: S. cerevisiae mec2-1 strain, at 50.0 µM, hits give high values
Summary of the method: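 Test agents were screened against the mec2-1 yeast strain, with defined DNA repair or cell cycle alteration. Growth was scored as inhibition against vehicle-only controls.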

[3] = NCI Yeast Anticancer Drug Screen. Data for the sgs1 mgt1 strain (AID 161);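 note: 0% = growth of cultures given vehicle only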; conditions: S. cerevisiae sgs1 mgt1 strain, at 50.0 µM, hits give high values
Summary of the method: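 Inhibition of yeast growth, normalised to vehicle-treated controls, is reported for a strain bearing genetic alterations in DNA damage repair.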

[4] = NCI Yeast Anticancer Drug Screen. Data for the cln2 rad14 strain (AID 165);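 note: 0% = growth equal to vehicle treated cultures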; conditions: S. cerevisiae cln2 rad14 strain, at 50.0 µM, hits give high values
Summary of the method: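 Growth of compound-exposed yeast (cln2 rad14 genotype) measured and expressed as inhibition relative to vehicle.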

[5] = NCI Yeast Anticancer Drug Screen. Data for the bub3 strain (AID 167); conditions: S. cerevisiae bub3 mutant strain, at 50.0 µM, hits give high values
Summary of the method: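 Readout: yeast growth inhibition, expressed relative to vehicle-only wells. The test organism is a mutant strain from a panel with lesions in DNA repair or checkpoint genes.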

[6] = NCI Yeast Anticancer Drug Screen. Data for the mlh1 rad18 strain (AID 175); conditions: S. cerevisiae mlh1 rad18 strain growth inhibition; at 50.0 µM; hits give high values
Summary of the method: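 In this whole-cell yeast screen, a strain with altered DNA damage repair is challenged with compound, and its growth is measured against matched vehicle-treated controls.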

Measured: growth inhibition

CC(=O)NC(NCCN)(c1ccccc1)c1ccccc1
inactive: [1] -9.7% | [2] -26.4% | [3] -8.1% | [4] 11.6% | [5] 9.6% | [6] -8.45%

COC(=O)c1nnn(-c2ccc(C)c(C)c2)c1C(=O)c1ccccc1
inactive: [1] -2.7% | [2] -2.5% | [3] -15.2% | [4] 16.5% | [5] -8.25% | [6] 29.1%

OC1CCCCC1[n+]1ccccc1 (stereo unspecified)
inactive: [1] -7.8% | [2] -0.6% | [3] -7.45% | [4] -24.1% | [5] -7.35% | [6] -0.55%

CCCCN=C1NS(=O)(=O)c2ccccc21
inactive: [1] 15.5% | [2] -11.5% | [3] 13.2% | [4] -8.15% | [5] 0% | [6] -0.6%

COC(=O)C(/C(=N\O)C(=O)Nc1cccc(Cl)c1C)c1cnc2ccccc2n1 (stereo unspecified)
inactive: [1] 14.5% | [2] -11.1% | [3] 8.75% | [4] 23.5% | [5] -0.2% | [6] 12.5%

O=C(Nc1ccc(CCO)cc1)Nc1ccc(Cl)cc1[N+](=O)[O-]
inactive: [1] -6.35% | [2] 34.9% | [3] 25.8% | [4] -18.7% | [5] 21.6% | [6] 17.6%

Cc1cc(C)nc(NS(=O)(=O)c2ccc(NC(=O)C(Cl)(Cl)Cl)cc2)n1
inactive: [1] -34% | [2] -24.6% | [3] -35.4% | [4] -13% | [5] -42% | [6] -39.8%

C(=Nc1cnc2ccccc2c1)c1ccc2ccccc2n1
inactive: [1] -5.3% | [2] -13.4% | [3] -11.3% | [4] -6.2% | [5] -55.9% | [6] -14.8%

CC(=O)OC[C@H]1O[C@@H](O[C@H]2[C@H](OC(C)=O)C=CO[C@@H]2COC(C)=O)C(OC(C)=O)[C@H]2OC(C)(C)O[C@H]21 (stereo partly specified)
inactive: [1] -9% | [2] -14.8% | [3] -18.9% | [4] 3.5% | [5] 7.05% | [6] 4.95%

CCOC(=O)Nc1cc2c(c(N)n1)N=C(c1ccc(OC)cc1)CN2
inactive: [1] 33.1% | [2] -6.75% | [3] 24.5% | [4] 30% | [5] 21.5% | [6] 11.2%

CCC(C)(C)N
inactive: [1] 0.3% | [2] 2.7% | [3] 4.25% | [4] -73.2% | [5] 9.15% | [6] -20.2%
